Compounds with a hit are over-represented: about 3% of the library has one in this group of screens.
Tau FP inhib: qHTS for Inhibitors of Tau Fibril Formation, Fluorescence Polarization; Microtubule-associated protein tau (Homo sapiens), P10636; K18 P301L tau heparin fibrillization, Alexa594 FP, 6 h; Potency, µM (titrated, usually from 57.7 µM), actives largely listed as inhibitors; hit rate 0.39% among 280,000; AID 1468, 2008; also: nearly all actives have a fitted effect of over 55% in size
Target sequence (P10636 561-689 P618L limits assumed): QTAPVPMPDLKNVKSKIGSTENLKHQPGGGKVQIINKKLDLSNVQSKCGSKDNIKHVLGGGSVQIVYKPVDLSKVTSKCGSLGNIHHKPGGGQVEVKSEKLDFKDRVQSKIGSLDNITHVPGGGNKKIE
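Heparin (20 uM) drove fibril formation of recombinant tau K18 P301L, 15 uM unlabeled with 0.24 uM Alexa 594 label, for 6 hr at 37 C in 100 mM sodium acetate pH 7. Fluorescence polarization (555/632 nm) read 1 hr after 30 uM ThT.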
Tau ThT inhib: qHTS for Inhibitors of Tau Fibril Formation, Thioflavin T Binding | recombinant tau K18 P301L, heparin-induced fibrillization, ThT fluorescence | Potency, µM (titrated, usually from 57.4 µM), usual class: inhibitors | hit rate 2.1% among 270,000 | Microtubule-associated protein tau (Homo sapiens), P10636; also: nearly all actives have a fitted effect of over 55% in size
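K18 P301L tau (15 uM + 0.24 uM Alexa 594-tagged), heparin 20 uM, NaOAc pH 7, 6 h 37 C; ThT 30 uM, 1 h RT, ex 450/em 510 nm.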
Tau fluor counter: Counterscreen qHTS for Inhibitors of Tau Fibril Formation, Fluorescence Polarization; AID 1463, 2008; tau K18 P301L (four-repeat tau fragment) Alexa594 fluorescence, heparin fibrillization; Potency, µM (highest dose often 57.7 µM); hit rate 0.93% among 280,000; also: nearly all actives have a fitted effect of over 55% in size
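Human K18 P301L tau (15 uM unlabeled plus 0.24 uM Alexa 594-labeled, final) in 100 mM sodium acetate pH 7 was mixed with compound and 20 uM heparin and incubated 6 hr at 37 C.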
TR SRC2 fluor cs: Total Fluorescence Counterscreen for Inhibitors of the Interaction of Thyroid Hormone Receptor and Steroid Receptor Coregulator 2. TRb/SRC2 Texas Red total fluorescence interference. Potency, µM (top dose mostly 106 µM). hit rate 0.29% among 280,000; active = well fitted curve in either direction with a large enough effect; inconclusive = small, poorly fitted or top-dose-only effect
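Human TRβ ligand-binding domain (0.6 uM) and Texas Red SRC2 peptide (20 nM) in Tris buffer with 1 uM T3 and 5% DMSO were incubated with pinned compound for 5 hr at ambient temperature. Total fluorescence was computed as S + 2P (555/632 nm).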
TRb-SRC2 inh: qHTS for Inhibitors of the Interaction of Thyroid Hormone Receptor and Steroid Receptor Coregulator 2 | Potency, µM (series often up to 106 µM), usual class: inhibitors | TRbeta-SRC2 peptide binding, fluorescence polarization; receptor liganded with 1 µM T3 | hit rate 0.065% among 280,000 | Thyroid hormone receptor beta (Homo sapiens), P10828; also: nearly all actives have a fitted effect of over 50% in size
Target sequence (P10828 whole entry, looked up): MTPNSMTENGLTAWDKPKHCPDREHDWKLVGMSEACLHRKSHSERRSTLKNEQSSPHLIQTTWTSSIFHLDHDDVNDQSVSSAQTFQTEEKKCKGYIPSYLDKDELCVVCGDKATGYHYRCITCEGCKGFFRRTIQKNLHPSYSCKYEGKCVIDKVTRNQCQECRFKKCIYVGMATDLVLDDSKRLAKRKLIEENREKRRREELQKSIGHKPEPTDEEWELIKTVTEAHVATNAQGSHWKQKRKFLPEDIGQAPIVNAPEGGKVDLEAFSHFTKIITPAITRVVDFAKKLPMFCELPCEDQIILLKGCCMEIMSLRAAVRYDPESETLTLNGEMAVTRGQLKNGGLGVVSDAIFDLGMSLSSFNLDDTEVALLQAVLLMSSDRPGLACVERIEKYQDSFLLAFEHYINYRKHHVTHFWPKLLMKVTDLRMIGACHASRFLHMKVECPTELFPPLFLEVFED
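Compounds were added to 0.6 uM TRb ligand-binding domain and 20 nM Texas Red-labeled SRC2 peptide in Tris buffer containing 1 uM T3, incubated 5 hr at ambient temperature, then read by fluorescence polarization.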
Hits are given with their value; - = inactive; ? = inconclusive; . = not tested or not shown; ! = not active in a repeat; [ ] = another dose, or the depositor's remark. Unless noted, calls follow the shape of the dose curve; as a rule, active = well fitted curve in the direction sought with a large enough effect; inconclusive = small, poorly fitted or top-dose-only effect, or another doubt; inactive = no such curve, though single readings can be large; an effect the other way counts as inactive or inconclusive.

SMILES	Tau FP inhib	Tau ThT inhib	Tau fluor counter	TR SRC2 fluor cs	TRb-SRC2 inh
O=S(=O)(Nc1ccc(S(=O)(=O)Nc2ccccc2)cc1)c1ccccc1	-	-	-	-	-
Cn1c2c(c(=O)[nH]c1=O)C(c1ccc(O)cc1)C1=C(N2)c2ccccc2C1=O (configuration not stated)	-	22.4µM	?	-	-
CC(=O)/C(=N/Nc1ccccc1)Sc1nnc(CCc2ccccc2)n1-c1ccccc1	-	-	-	0.355µM[quencher]	?
N#Cc1ccc(NC(=O)Nc2ccc(Oc3ccc(NC(=O)Nc4ccc(C#N)cc4)cc3)cc2)cc1	?	?	7.9µM[quencher]	-	-
COc1ccc2nc(Nc3ccc4c(c3)OCO4)sc2c1	-	?	?	-	-
CC(Sc1nccn1C)C(=O)Nc1ccccc1C#N (configuration not stated)	-	-	-	-	-
COc1ccc(C2N(c3ccc(C)cc3)CCN2c2ccc(C)cc2)cc1O	-	?	25µM[quencher]	-	-
CCOC(=O)c1ccn(-c2nc(-c3cccc(OC)c3)cc(C(F)(F)F)n2)n1	-	?	-	0.0022µM[quencher]	-
O=C1/C(=C/C=C/c2ccco2)SC(=S)N1c1ccc(O)cc1	?	3.98µM	11.2µM[quencher]	-	-
O=C(NCCSc1ccc(Br)cc1)c1ccccc1	-	-	-	-	-
O=[N+]([O-])c1ccc(N/N=C/c2c[nH]c3ccccc23)c(S(=O)(=O)Nc2ccc(Cl)cc2)c1	-	3.2µM	3.2µM[quencher]	-	-
N#Cc1c(N)oc(-c2ccco2)c1-c1ccco1	-	14µM	?	-	-
O=C(/C=C\Nc1ccc2c(c1)OCO2)c1cccs1	-	2µM	?	-	-
Cc1oc(C)c2c(=O)ccc3c(c12)OC(N)=C(C#N)C3c1ccccc1 (configuration not stated)	?	25µM	?	-	-
CCCCN1C(=O)/C(=C/C=C2\N(C)c3ccccc3C2(C)C)SC1=S	?	6.3µM	-	-	-
Nc1ccccc1C(=O)/C=C/c1ccc2c(c1)OCO2	-	14µM!	-	-	-
Cn1nnnc1SCCNCc1ccccc1OCc1ccccc1F	-	-	-	10µM[quencher]	-
O=C(O)CC(NS(=O)(=O)c1ccc(Br)s1)c1ccccc1 (configuration not stated)	-	-	-	-	-
Oc1cccc(Nc2nc(O)c(/C=C3\C=Nc4ccccc43)s2)c1	-	4µM	11µM[quencher]	-	-
COc1ccc(-n2c(C)cc(/C=C3\C(=O)NN(c4ccccc4)C3=O)c2C)cc1	-	?	-	-	-
CC(c1ncncc1F)[C@](O)(Cn1cncn1)c1ccc(F)cc1F (some centres not stated)	.	.	.	-	-
COc1cccc(CNC(=O)CN2C(=O)CCCc3ccccc32)c1OC	-	-	-	20µM[quencher]	-
Cc1nn(-c2ccc(N3CCCCC3)nn2)c(C)c1CCC(=O)NCc1ccccc1	-	-	-	-	-
Nc1ccc2nn(-c3ccccc3)nc2c1	-	?	?	-	-
CCNc1ccc(Br)cc(C(=O)/C=C/c2ccc3c(c2)OCO3)c1=O	?	11µM	?	-	-
SMILES	Tau FP inhib	Tau ThT inhib	Tau fluor counter	TR SRC2 fluor cs	TRb-SRC2 inh
Cc1nc(S/C(=C/c2ccc(-c3ccc(Cl)cc3)o2)C(=O)O)n[nH]1	-	2µM	?	-	-
COc1cc2c(cc1OC)C1(C)N(CC2)C(C(C)=O)=NN1c1ccc(Cl)cc1 (configuration not stated)	-	10µM	?	-	-
CCCCN(CCCNC(=O)c1cc(Nc2cccc(SC)c2)nc2ccccc12)Cc1ccccc1	?	?	1.78µM[quencher]	-	-
CCN1CCc2nc3sc(C(=O)c4ccccc4)c(N)c3cc2C1	-	8.9µM	16µM[quencher]	-	-
CCCCCCCCCCCC(=O)OCC(O)CO (configuration not stated)	.	.	.	-	-
CCC(=O)c1ccc(O)c(CC=C(C)C)c1	-	-	-	-	-
COc1ccc(N2CCN(C(c3ccc(F)cc3)c3sc4nc(-c5ccco5)nn4c3O)CC2)cc1 (configuration not stated)	-	?	?	-	-
O=C1NC2=C(C(=O)c3ccccc32)C(c2ccccc2)N1 (configuration not stated)	?	22µM	-	-	-
CCc1ccc(NC(=O)Cn2nc(SC)c(S(=O)(=O)c3ccc(OC)cc3)c2N)cc1	?	-	-	-	-
COC(=O)C1=C(C)N(Cc2ccccc2)C2=C3C(=O)N(C)C(=O)C3[C@@](O)(C(=O)OC)C(=O)N2C1c1ccccc1 (some centres not stated)	-[11.6 µM]	-[11.5 µM]	-[11.6 µM]	-[11.2 µM]	-[11.2 µM]
COC(=O)CCC(=O)OC1(C)C(=O)C2=CN(C(CO)CO)C(c3ccc(OC)cc3)=CC2=C(Br)C1=O (configuration not stated)	?	4µM	-[11.6 µM]	-[11.2 µM]	?
CC(=O)C1=C(C)NC(=O)NC1c1ccccc1 (configuration not stated)	-	-	-	-	-
O=C(N/N=C/c1cccc(F)c1)c1cc(-c2ccco2)nc2ccccc12	-	?	?	32µM[quencher]	-
CN1C(=O)/C(=C/c2cc(N=Nc3ccccc3)ccc2O)SC1=S	?	4.5µM	6.3µM[quencher]	-	-
COc1ccc2nc(N3CCCCC3)c(C#N)cc2c1	-	-	-	-	-
Nc1ccc2oc(-c3ccc4nc[nH]c4c3)nc2c1	-	14µM	?	-	-
O=C1c2ccccc2C(=O)c2c1ccc(O)c2O	-	8.91µM	?	-	-
COc1ccc(C(=O)ON=C2C=C(C)C(=O)C(C)=C2)cc1	-	-	-	-	-
O=C1C2=CC[C@H]3C(=O)N(Cc4ccc5c(c4)OCO5)C(=O)[C@@H]3[C@@H]2[C@H](O)[C@@H]2O[C@H]12	?	?	-[11.6 µM]	-[11.2 µM]	-[11.2 µM]
Cc1ccc(S(=O)(=O)Nc2ccc(-c3nc4cc(NS(=O)(=O)c5ccc(C)cc5)ccc4o3)cc2)cc1	16µM	-	?	-	-
COc1ccc(/C=C(/Sc2nnc(-c3ccc(Cl)cc3)o2)C(=O)O)cc1	-	?	-	-	-
COC(=O)C1=C(C)N(CCc2ccc(OC)c(OC)c2)C(=O)/C1=C\N(C)C	?	14.1µM	-	-	-
Cc1ccc(NC(=O)c2ccc3c(O)c(S(=O)(=O)c4ccc(Cl)cc4)c(=O)[nH]c3c2)cc1	-	-	-	-	-
COC(=O)c1c(C)sc(-c2c(-c3cccc(Cl)c3)[nH]c3c2c(=O)[nH]c(=O)n3C)c1O	-	?	?	-	-
N#CC1=C(N)OC2=C(CC/C2=C\c2ccccc2Cl)C1c1ccccc1Cl (configuration not stated)	-	?	-	-	-

Assay outcomes from PubChem BioAssay.
